# Results filed as inconclusive are left out. Values without a mark were called inactive. Active and inactive are the calls of the source. Calls follow the shape of the dose curve; as a rule, active = well fitted activation curve with a large enough effect; inconclusive = small, poorly fitted or top-dose-only effect; inactive = flat fitted curve, though single readings scatter.
# Assay: qHTS for Hypoxia signaling pathway (HIF-1) agonists against the NCATS CANVASS Library (AID 1347375); as to activation: 0% is about no effect
# Conditions: HRE-bla ME-180 cells, HIF-1 beta-lactamase reporter, 17 h; series mostly up to 38.3 µM; activation: at the top concentration
# From the text: Natural products and their derivatives continue to be wellsprings of nascent therapeutic potential. However, many laboratories have limited resources for biological evaluation, leaving their previously isolated or synthesized compounds largely or completely untested. To address this issue, the Canvass library of natural products was assembled (https://tripod.nih.gov/canvass), in collaboration with academic and industry researchers, for quantitative high-throughput screening (qHTS) across a diverse set of cell-based and biochemical assays. The pure (>85% purity by liquid chromatography/mass spectrometry [LC/MS]) Canvass library of 346 natural products were submitted by 45 academic laboratories and companies around the world. We collected pure natural products to circumvent deconvolution and structure elucidation due to time and resource limitations. The library was formatted into 1536-well plates and evaluated in 50 qHTS (in an 11-pnt concentration series) bioassays with broad scope of disease-relevant mechanisms. The resulting data set from 50 different assays was then systematically analyzed to identify overall trends and specific natural products with interesting biological activities. Reported herein are the results of each individual qHTS and their corresponding assay protocol. During hypoxic conditions, the cellular responses are regulated in large part through the activation of the heterodimeric transcription factor called hypoxia-inducible factor-1 (HIF-1). The assay used is a beta-lactamase reporter gene under control of the hypoxia responsive element (HRE) that has been stably integrated into ME-180 cells. This assay identifies inducers of the HIF-1-signaling pathway. The cytotoxicity of the compound library against HRE-bla ME-180 cell line was tested in parallel by measuring cell viability using CellTiter-Glo assay (Promega, Madison, WI) in the same assay wells. The compounds were also tested for auto fluorescence that may interfere with the biological target readout resulting in potential false positives and/or negatives. National Center for Advancing Translational Sciences (NCATS), Rockville, MD National Institute of Health (NIH), Bethesda, Maryland
# HIF-1 agonist assay protocol: HRE-bla ME-180 cells were dispensed at 2,000 cells per well in 6 uL of assay medium containing 0.5% dialyzed FBS into black wall/clear-bottom 1536-well plates using a Multidrop Combi (Thermo Scientific, Waltham, MA) dispenser. After the assay plates were incubated at 37C and 5% CO2 for 5 hrs, 23 nL of compounds dissolved in DMSO, positive controls or DMSO only was transferred to each well of the assay plate using a Pintool station (Kalypsys, San Diego, CA). The assay plates were incubated at 37C and 5% CO2 for 17 hrs. One uL of LiveBLAzerTM B/G FRET substrate (CCF4-AM) (Life Technologies) was added to each well using a Flying Reagent Dispenser (Aurora Discovery, San Diego, CA). After 2 hr incubation at room temperature, fluorescence intensity (405 nm excitation, 460 nm and 530 nm emissions) was measured using an Envision plate reader (PerkinElmer, Shelton, CT). To assess cell viability (and for data normalization), 4uL of CellTiter-Glo (Promega) was added to the assay plate using the BioRAPTR dispenser and incubated at room temperature for 30 min. Luminescence signal was obtained using the ViewLux microplate reader (PerkinElmer) using a clear emission mirror, and a 15 sec exposure time, 1x binning settings.
# Potency is read from the fitted curve at half-maximal effect.
SMILES,activation,Potency
CCN1C[C@]2(C)CC[C@H](O)[C@]34C1C(C[C@H]23)[C@@]12CC[C@H](CC14)[C@](O)(COC(=O)c1ccc(OC)c(OC)c1)[C@H]2O (some centres not stated),1.74%,–
C/C=C1/CN2CC[C@]34C(=Nc5ccccc53)[C@@H]2C[C@@H]1[C@H]4C(=O)OC,-0.729% [at 76 µM],–
NCCc1ccccc1,-1.52%,–
CNCCc1ccc(O)cc1,-0.279%,–
CNCCc1c[nH]c2ccccc12,-1.21%,–
CCCCC[C@@H]1OC(=O)[C@@H](C)N(C)C(=O)[C@H](CCCCC)OC(=O)C(C)N(C)C(=O)[C@H](CCCCC)OC(=O)[C@@H](C)N(C)C(=O)[C@H](CCCCC)OC(=O)C(C)N(C)C1=O (some centres not stated),2.05%,–
COc1ccc2c3c([nH]c2c1)C(C)=NCC3,–,13.3 µM (active)
C[C@]12CC(O)C3[C@@H](CCC4C[C@@H](O)CC[C@@]43CO)[C@@]1(O)CCC2C1=CC(=O)OC1 (some centres not stated),-1.23%,–
CC[N@@+]1([O-])C[C@]2(C)CC[C@@H](O)[C@@]34C5C[C@H]6CC[C@@]5(C(C[C@H]23)C41)[C@H](O)[C@@]6(O)CO (some centres not stated),1.8%,–
CCC(=O)CCCCC[C@@H]1NC(=O)[C@H]2CCCCN2C(=O)[C@H]([C@@H](C)CC)NC(=O)[C@H](Cc2cn(OC)c3ccccc23)NC1=O,-4.33%,–
CCN1C[C@]2(C)CC[C@@H](O)[C@]34C1[C@H](C[C@H]23)C12CCC(CC14)[C@](O)(CO)[C@H]2O (some centres not stated),0.688%,–
C=C1[C@@H](C)[C@H]2[C@H](Cc3ccccc3)NC(=O)[C@]23OC(=O)/C=C/[C@H](O)CCC[C@@H](C)C/C=C/[C@H]3[C@@H]1O,-2.16%,–
C[C@@H]1CC[C@@H](c2ccoc2)N2C[C@@]3(CC[C@@H]12)CS[C@@]1(CC[C@H]2[C@H](C)CC[C@@H](c4ccoc4)N2[C@@H]1O)C3,–,8.38 µM (active)
CO[C@@H](/C=C/CC/C=C/C(=O)O)[C@@H](O)[C@H](C)/C=C(\C)[C@@H](O)[C@H](C)C(=O)CCCC1CC(=O)NC(=O)C1,1.49%,–
COC(=O)C1=C2Nc3ccccc3[C@@]23CCN2CC(C(C)=O)C1C[C@H]23 (some centres not stated),1.81%,–
CCCC[C@@H]1CC[C@H]2CCCC(CCC)N12 (some centres not stated),4.6%,–
CNCCc1ccccc1,-1.59%,–
CO[C@@H](/C=C/CC/C=C/C(=O)O)[C@@H](O)[C@H](C)[C@@H](O)/C(C)=C/[C@H](C)C(=O)CCCC1CC(=O)NC(=O)C1,4.51%,–
CN1C(=O)[C@]23CC4C(C)(C)[C@@]5(C[C@@]41CN2CC[C@@]3(C)O)C(=O)Nc1c5ccc2c1OC=CC(C)(C)O2 (some centres not stated),-2.26%,–
CC[C@@H]1CN2CC[C@@]3(O)C(=Nc4cccc(OC)c43)[C@@H]2C[C@@H]1/C(=C\OC)C(=O)OC,2.09%,–
CO[C@H](c1ccccc1)[C@H]1NC(=O)C(C)NC(=O)C(C[C@@H](C)CO)N(C)C(=O)[C@@H](C(O)c2cn(C(C)(C)C3CO3)c3ccccc23)NC(=O)C(C(C)C=C(C)C)NC(=O)C(CC(C)C)N(C)C(=O)C(C(C)C)NC1=O (some centres not stated),-3.65% [at 22.9 µM],–
CC(=O)N[C@H]1CCN2CCC[C@H]12,-1.44% [at 85.4 µM],–
COc1ccc(C23Oc4cc(OC)cc(OC)c4[C@](O)([C@H](c4ccccc4)C2C(=O)NCCCCNC(=O)c2ccccc2)[C@@H]3O)cc1 (some centres not stated),3.09%,–
COc1ccc2c(c1)[nH]c1c(C)nccc12,5.14% [at 76 µM],–
CCC[C@H]1CC[C@H]2[C@H](C)CCC[C@H]2N1,2.84%,–
CC=C1CN(C=O)[C@H]2C[C@@H]1[C@@H](C(=O)OC)[C@@]13CCOC21Nc1ccccc13 (some centres not stated),-0.981%,–
CC1=CC2CC[C@@H]3[C@@H](C)C[C@H](C)[C@@H](C1)N23 (some centres not stated),4.7%,–

# — PubChem BioAssay (NCATS)
